Results from PubChem BioAssay (NCI).
This is part of a sample that, as a whole, favours compounds with a hit. Of some 79,000 tested, about 15% had one in any assay. No stated cut-off is given here; in the data, active means growth inhibition above about 70%; inactive means the rest.

Key:
[1] = NCI Yeast Anticancer Drug Screen. Data for the rad50 strain (AID 155);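 further: 0% = growth of vehicle-only cultures of the same strain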; details: S. cerevisiae rad50 strain growth inhibition; at 50.0 µM; hits give high values
Outline: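 Readout: growth inhibition relative to vehicle-treated cultures. Compound exposure was carried out in a genetically defined yeast strain deficient in DNA damage repair.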

[2] = NCI Yeast Anticancer Drug Screen. Data for the mec2-1 strain (AID 157); details: S. cerevisiae mec2-1 strain, at 50.0 µM, hits give high values
Outline: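 mec2-1 yeast strain, carrying an alteration in DNA damage repair or cell cycle control, was exposed to compounds; growth inhibition was measured relative to vehicle-treated controls.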

[3] = NCI Yeast Anticancer Drug Screen. Data for the sgs1 mgt1 strain (AID 161);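 further: 0% = growth of cultures given vehicle only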; details: S. cerevisiae sgs1 mgt1 strain, at 50.0 µM, hits give high values
Outline: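 Yeast cells carrying a defined DNA-repair defect were exposed to test compounds. Growth inhibition was measured relative to vehicle-treated controls.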

[4] = NCI Yeast Anticancer Drug Screen. Data for the cln2 rad14 strain (AID 165);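 further: 0% = growth equal to vehicle treated cultures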; details: S. cerevisiae cln2 rad14 strain, at 50.0 µM, hits give high values
Outline: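 Yeast carrying cln2 and rad14 alterations (cell cycle control and DNA damage repair) were exposed to compounds. Growth inhibition was measured against vehicle-treated controls.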

[5] = NCI Yeast Anticancer Drug Screen. Data for the bub3 strain (AID 167); details: S. cerevisiae bub3 mutant strain, at 50.0 µM, hits give high values
Outline: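 Readout: yeast growth inhibition, expressed relative to vehicle-only wells. The test organism is a mutant strain from a panel with lesions in DNA repair or checkpoint genes.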

[6] = NCI Yeast Anticancer Drug Screen. Data for the mlh1 rad18 strain (AID 175); details: S. cerevisiae mlh1 rad18 strain growth inhibition; at 50.0 µM; hits give high values
Outline: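 Growth inhibition of the yeast strain was measured after compound exposure and expressed relative to vehicle-treated controls. The strain carries defined defects in DNA damage repair.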

Measured: growth inhibition

CC(=O)NCCc1ccc(OCc2ccccc2)cc1
inactive: [1] -7.15% | [2] 2.25% | [3] 3.7% | [4] -51.5% | [5] -19.4% | [6] -1.45%

CC([O-])=C1C(=O)c2ccccc2C1=O.CC([O-])=C1C(=O)c2ccccc2C1=O.CC[O-].CC[O-].[Ti+4]
inactive: [1] 19.4% | [2] 27.6% | [3] 55.4% | [4] 29% | [5] 37.8% | [6] 36.5%

CCC(C)C(N=C1N=CNC2=NC=NC12)C(=O)O (stereo not drawn)
inactive: [1] 0.45% | [2] -27.8% | [3] -2.6% | [4] 6.5% | [5] -10.6% | [6] -4.1%
